Test results reported in ChEMBL document CHEMBL1157539, “Thousands of chemical starting points for antimalarial lead identification” (Nature, 2010).

Tests used:
Assay type in all cases: functional
Plasmodium falciparum [1] = assay: GSK_TCMDC: Inhibition of Plasmodium falciparum 3D7 in whole red blood cells, using parasite LDH activity as an index of growth. Test compounds present at 2uM
Plasmodium falciparum [2] = assay: GSK_TCMDC: Inhibition of Plasmodium falciparum Dd2 in whole red blood cells, using parasite LDH activity as an index of growth. Test compounds present at 2uM
HepG2 = assay: GSK_TCMDC: Percent inhibition of human HepG2 cell line. Test compounds present at 10uM.

Row | Structure (SMILES) | Inhibition (Plasmodium falciparum [1]) [%] | Inhibition (Plasmodium falciparum [2]) [%] | Inhibition (HepG2) [%]
1 | Cc1cccc2nc(-c3cccc(-c4ccc(CN5CCCC5CN)cc4)c3)[nH]c12.O=C(O)C(F)(F)F (centres undefined) | 100 | 47 | 19
2 | O=C(N/C=N/c1cc([N+](=O)[O-])c(-c2cccnc2)n1-c1ccc(O)cc1)c1ccccc1 | 100 | 62 | 17
3 | Cl.N#Cc1ccc2c(c1)CCN(CCC1CCC(NC(=O)c3ccc(-c4ccccn4)s3)CC1)CC2 (centres undefined) | 92 | 9 | 16
4 | O=C(C=Cc1ccc(Cl)c(Cl)c1)NCCCCCN1CCCC(CCCNS(=O)(=O)c2ccc(Br)cc2)C1 (centres undefined) | 88 | 5 | 43
5 | O=C(/C=C/c1ccc(Br)cc1)NCCCCCN1CCC(c2c[nH]c3ccccc23)CC1 | 99 | 19 | 73
6 | COc1ccc(N2C(=O)C3C(C2=O)C2(C)c4ccccc4C3(C)c3ccccc32)c([N+](=O)[O-])c1 (centres undefined) | 99 | 54 | 11
7 | C[C@@H](CC1CCCCC1)NCc1cccc(NS(=O)(=O)c2ccc(O)c(-c3ccno3)c2)c1.Cl | 88 | 4 | 0
8 | CS(=O)(=O)c1cc2c(Nc3ccc(N4CCOCC4)cc3)c(C(N)=O)cnc2cc1Br.Cl | 100 | 89 | 0
9 | O=C(Nc1ccsc1)Nc1cccc(-c2cccc(-c3nc4ccccc4[nH]3)c2)c1 | 100 | 55 | 61
10 | C/C=C/COc1ccc2ccccc2c1CNCCCCCCCCNCc1c(OC/C=C/C)ccc2ccccc12.CS(=O)(=O)O.O | 87 | 86 | 100
11 | O=C(Nc1ccc(Br)cc1)N(CCN1CCOCC1)CC(O)COCc1ccc(F)cc1.O=C(O)C(F)(F)F (centres undefined) | 90 | 3 | 5
12 | Cc1cc(N)c2cc(NC(=O)c3cc4ccccc4s3)ccc2n1 | 100 | 99 | 100
13 | O=C(Cn1c(CCc2cccc(F)c2F)nc(=O)c2ccccc21)N(CCCN1CCCCC1)Cc1ccc(-c2ccc(C(F)(F)F)cc2)cc1.O=C(O)C(O)C(O)C(=O)O | 100 | 94 | 100
14 | O=C(Nc1cccc(-c2ccc(-c3nc4cc(C(F)(F)F)ccc4[nH]3)cc2)c1)c1csnn1 | 98 | 93 | 23
15 | NC(=O)c1cccc(CN2Cc3ccccc3OC3(CCN(Cc4c[nH]c5cnccc45)CC3)C2)c1.O=C(O)C(F)(F)F | 94 | 2 | 9
16 | CN(C)CCCOc1ccc(CN2CC[C@H](NC(=O)c3ccc(Cl)c(Cl)c3)C2)cc1Br.O=C(O)C(F)(F)F | 100 | 34 | 11
17 | CCOC(=O)CNC(=O)c1cc(=O)c2ccccc2o1 | 99 | 0 | 22
18 | Cn1nc(-c2ccc(NC(=O)Nc3cc(C(F)(F)F)ccc3F)cc2)c2cnc(NCCCCN3CCCC3)nc21.O=C(O)C(F)(F)F | 98 | 74 | 88
19 | Cc1nc(C)c(-c2ccc(Oc3ccc(OC(F)(F)F)cc3)cc2)c(O)c1I | 95 | 96 | 3
20 | CCCSc1nc2c(c(=O)n1CCc1ccccc1)C1(CCCC1)Cc1ccccc1-2 | 99 | 53 | 46
21 | Cc1ccc(O)cc1Nc1ccnc2cc(-c3ccc(CN4CCCCC4)o3)ccc12 | 100 | 99 | 16
22 | COc1ccc(-c2cccc(NC(=O)c3ccc(Cl)cc3)c2)cc1CN1CCCN(C)CC1.O=C(O)C(F)(F)F | 100 | 95 | 29
23 | Nc1ncc(-c2ccsc2)c2ccc(-c3cnc[nH]3)cc12 | 100 | 70 | 31
24 | O=C(O)C(F)(F)F.O=S(=O)(NCCN1CCCC1)c1cccc(-c2cccc(CNCc3ccc(F)cc3)c2)c1 | 99 | 73 | 41
25 | COc1ccc(Oc2ccc(-c3c(C)[nH]c(C)c(Cl)c3=O)cc2)cc1 | 97 | 97 | 0
26 | CCOC(=O)c1c(NC(=O)c2ccccc2)sc2c(O)c(CN(CC)CC)ccc12.Cl | 100 | 100 | 9
27 | CNC(=O)C1Cc2c([nH]c3cc(Br)ccc23)C2(CCN(CCc3ccccc3)CC2)N1 (centres undefined) | 100 | 31 | 10
28 | COc1ccc(Nc2nc(N)c3cc(OC)c(OC)cc3n2)cc1OC.Cl | 99 | 5 | 0
